High-throughput results from PubChem.
An excerpt weighted towards active compounds, which were near 6.1% of everything screened.
D1 ag = Allosteric Agonists of the Human D1 Dopamine Receptor: qHTS. actives 1% (n = 360,000). HEK293 T-REx D1 cells, calcium flux, agonist mode. activation, % at 2 µM. D(1A) dopamine receptor (Homo sapiens), P21728; in the data active = activation above about 30%; also: 0% is about no effect
Target sequence (P21728 whole entry, looked up): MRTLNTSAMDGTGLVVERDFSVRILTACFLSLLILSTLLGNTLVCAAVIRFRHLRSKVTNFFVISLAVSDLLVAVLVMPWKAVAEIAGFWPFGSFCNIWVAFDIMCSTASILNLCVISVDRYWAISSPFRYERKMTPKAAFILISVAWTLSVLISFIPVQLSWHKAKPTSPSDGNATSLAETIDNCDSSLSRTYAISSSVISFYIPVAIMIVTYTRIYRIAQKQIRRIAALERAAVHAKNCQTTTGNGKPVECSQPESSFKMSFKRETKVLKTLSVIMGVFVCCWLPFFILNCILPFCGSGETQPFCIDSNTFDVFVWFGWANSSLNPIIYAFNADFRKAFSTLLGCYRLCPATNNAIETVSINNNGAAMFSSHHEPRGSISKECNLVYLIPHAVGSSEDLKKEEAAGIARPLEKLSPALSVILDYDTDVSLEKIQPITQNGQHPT
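Inducible HEK293 T-REx D1 cells, force-coupled to calcium signalling, were plated at 4000 cells/well with tetracycline and held overnight at 30 C. After no-wash calcium dye loading, compound-evoked calcium rise over 180 s flagged agonists.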
D3 ag = qHTS of D3 Dopamine Receptor Agonist: qHTS; D3R DiscoveRx beta-arrestin cells, luminescence, 90 min; actives 0.58% (n = 410,000); max activation, %; in the data active = max activation above about 30%; also: 0% is about no effect
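Cells at 1500/well, incubated overnight, then treated with pinned compounds (dopamine as control) for 90 min at 37 degrees C. DiscoveRx reagent added for 30 - 60 minutes at room temperature; luminescence read.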
D3 antag = qHTS of D3 Dopamine Receptor Antagonist: qHTS; max response, negative = inhibition, %; AID 652054, 2013; actives 2.5% (n = 360,000); D(3) dopamine receptor (Homo sapiens), P35462; D3R cells, DiscoveRx beta-arrestin luminescence, antagonist mode; active compounds read low; in the data active = max response below about -50%; inconclusive = no clear call, values can overlap the other calls; also: % is scaled to controls: 0 for no effect and ±100 for the full control effect
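Cells expressing the human receptor were seeded at 1500 cells/well, incubated overnight at 37 degrees C in 5% CO2, then exposed to library compounds with dopamine controls for 90 minutes at 37 degrees C before luminescent detection.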
D1 PAM = Potentiators of Human D1 Dopamine Receptor: qHTS; D(1A) dopamine receptor (Homo sapiens), P21728; HEK293 TREx D1 cells, calcium flux, dopamine EC20 potentiation; potentiation, % at 10 µM; actives 0.036% (n = 360,000); in the data active = potentiation above about 30%; also: 0% is about no effect
D1 antag = Antagonist of Human D 1 Dopamine Receptor: qHTS; activity change, negative = inhibition, % at 10 µM; HEK293 TREx D1 cells, calcium flux, dopamine EC80; active compounds read low; D(1A) dopamine receptor (Homo sapiens), P21728; actives 3.2% (n = 360,000); in the data active = activity change below about -30%; also: % is scaled to controls: 0 for no effect and ±100 for the full control effect
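Tetracycline-induced HEK293 Trex D1 cells, force-coupled to calcium, dye-loaded; compounds added and read 180 s, then EC80 dopamine added and calcium flux tracked kinetically another 180 s.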
Numbers without * were called inactive; ? = inconclusive; · = no result shown; ! = repeats disagree.

SMILES | D1 ag | D3 ag | D3 antag | D1 PAM | D1 antag
COc1cccc(NC(=O)C2CCN(c3nc4ccccc4nc3C(F)(F)F)CC2)c1 | 3 | 32* | · | 5 | 25
CCOC(=O)N1CCN(C(=O)c2ccc3c(c2)N(Cc2ccccc2F)C(=O)c2ccccc2S3=O)CC1 (centres undefined) | 0 | 4 | · | -4 | -47*
CC(C)C(=O)N1C2CCC1CC(O)(c1ccc(F)cc1)C2 (centres undefined) | 1 | -8 | -67* | -13 | -19
CCc1ccc(NC(=O)C(=O)NCCc2csc(-c3cccc(F)c3)n2)cc1 | 3 | -5 | · | -1 | -10
Cc1ccc(OCC(O)CNC2CCCC2)c(C)c1 (centres undefined) | 11 | -2 | 11 | -7 | -22
COc1ccc(Cn2ccc3nc(C)c(C(=O)N4CCN(c5ccc(OC)cc5)CC4)cc3c2=O)cc1 | 27 | 2 | · | -6 | -7
N/C(Cc1cccc2ccccc12)=N\O | 2 | 30* | 19 | 2 | -13
Fc1ccc(CN2CCN(C(c3ccccc3)c3ccccc3)CC2)cc1 | 4 | -23 | -82* | -2 | 15
COC(=O)C(N)Cc1ccc(Cl)cc1 (centres undefined) | 0 | 2 | 6 | 0 | 12
C/C(=N\NC(=O)c1c(Cl)c(C)nn1C)c1ccc(NC(=O)COc2ccc(Cl)cc2C)cc1 | 1 | 2 | 57 | -16 | -41*
O=C(NC(c1ccc(Cl)cc1)c1ccsc1)C1CCN(Cc2cccc(Cl)c2)CC1 (centres undefined) | · | -18 | -50* | · | ·
COc1cc([N+](=O)[O-])ccc1N/C=C/C(=O)c1cccs1 | 42* | -7 | 13 | -8 | -8
Cc1cccc(C)c1OCc1cc(C(=O)N2CCN(Cc3nccn3C)CC2)no1 | 5 | 8 | -11 | -4 | 9
CCOC(=O)/C(=N\Nc1ccc(C(C)=O)cc1)c1csc(Nc2ccccc2)n1 | 54* | 3 | 28 | -7 | 2
Cc1ccc(NC(=O)CCC(=O)N2Cc3ccccc3Oc3ncccc32)c(C)c1 | 8 | 0 | · | -4 | -10
COc1cccc(CN2CCN(c3ncccn3)CC2)c1 | 0 | 35* | -59* | 3 | -9
Cc1ccccc1C(=O)NC1CC2CCCC(C1)N2Cc1ccccc1 (centres undefined) | 1 | -18 | -85* | -8 | -15
CCC(=O)NC1(Cc2ccc(O)cc2)CCCCC1 | 1 | 0 | 15 | -7 | ·
COc1ccc(Cl)cc1NC(=O)NCc1ccc2c(c1)OCO2 | 10 | -17 | -12 | -11 | -33*
CC(C)c1ccc(NC(=O)COc2ccccc2)cc1 | 1 | -3 | 1 | -2 | -6
CCCCN(CCCC)C(=S)[S-].CCCCN(CCCC)C(=S)[S-].[Zn+2] | · | -1 | · | · | ·
COc1ccc(NC(=O)CN2CCN(c3ccc(C)cc3C)CC2)cc1 | -1 | -4 | 15 | -4 | -6
CCOC(=O)c1sc(Nc2cccc(C)c2C)nc1C | 31* | · | · | 3 | 19
O=C1Nc2ccc(S(=O)(=O)NCCC3=CCCCC3)c3cccc1c23 | 17 | 5 | 66 | -9 | -37*
O=C(CS(=O)c1ccc(Br)cc1)N1CCOCC1 (centres undefined) | 4 | -4 | 3 | 3 | -20
SMILES | D1 ag | D3 ag | D3 antag | D1 PAM | D1 antag
C=CCn1c(SCC(=O)N2CCOCC2)nnc1C(C)NC(=O)c1ccccc1 (centres undefined) | 6 | -4 | 3 | 1 | 6
CC1=NNC(=O)/C1=C\c1cn(-c2ccccc2)nc1-c1ccc(F)cc1 | 2 | -3 | -69* | -7 | -54*
COc1ccc([N+](=O)[O-])cc1NC(=S)Nc1ccccc1 | 1 | -2 | 0 | 3 | -6
CSCCC(NC(=O)c1ccccc1)C(=O)NC1CC1 (centres undefined) | 2 | 34* | 10 | 19 | 6
O=[N+]([O-])c1ccccc1S(=O)(=O)N1CCN(C2CCN(Cc3ccccc3)CC2)CC1 | 1 | -38 | -76* | -2 | -8
CCc1ccc(/C=C2/SC(=S)N(CCCC(=O)Nc3ccccc3C(=O)O)C2=O)cc1 | 0 | 13 | 14 | -1 | -32*
Cc1ccccc1-c1ccnc2[nH]n(-c3ccccc3)c(=O)c12 | 4 | 3 | -28 | 14 | -37*!
CSc1ccc(CN2CCN(Cc3ccccc3)C(CCO)C2)cc1 (centres undefined) | 1 | -23 | ? | 2 | -5
CC1(c2ccccc2)NC(=O)N(CC(=O)Nc2ccc3c(c2)OCO3)C1=O (centres undefined) | 3 | -2 | 0 | -3 | 6
Cc1ccc(-n2nc(C)c3c2OC(N)=C(C#N)C3c2ccncc2)cc1 (centres undefined) | 1 | -2 | 0 | 1 | 9
CC(=NNC(=S)N1CCCCC1)c1cccc(C)n1 | · | 2 | -107* | · | ·
CN(CCO)c1cc(Sc2nc3ccccc3s2)c2nonc2c1[N+](=O)[O-] | 1 | -37 | -84* | -4 | -8
COc1ccccc1CNC(=O)CSc1nc2nc(C)c(Cc3ccccc3Cl)c(C)n2n1 | 2 | 2 | · | 1 | 2
Cc1noc(C)c1C(=O)OCC(=O)Nc1cccc(S(=O)(=O)N(C)C)c1 | 4 | 0 | 0 | 2 | 2
OCCNCCCCOc1ccc(OCc2ccccc2)cc1 | 46* | 10 | 41 | -14 | -31*
CCOC(=O)C1CCCN(C(=O)c2cccnc2Oc2ccccc2)CC1 (centres undefined) | · | -1 | -1 | · | ·
Cc1ccc(-n2c(C)cc(C(=O)CSc3n[nH]c(N)n3)c2C)cc1 | 2 | 39* | 33 | -1 | 3
C/C(=N\NC(=O)COc1ccccc1-c1ccccc1)c1ccccn1 | 12 | -22 | -58* | 1 | -2
O=C1CC(N2CCN(c3ccc(Cl)cc3)CC2)C(=O)N1c1ccc(F)cc1 (centres undefined) | 3 | 3 | 0 | 0 | -4
COc1cccc2c1Oc1ncccc1N(C(=O)CCC(=O)NC(C)C)C2 | 0 | 2 | · | 2 | -2
COc1cccc(OCC(O)CN2CCC(Cc3ccccc3)CC2)c1 (centres undefined) | 20 | -9 | -13 | -6 | -31*
COc1c2ccoc2c(OC[C@@H](OC(C)=O)C(C)(C)O)c2oc(=O)ccc12 | 6 | 48* | 30 | 0 | 46
COC(=O)c1[nH]c2ccc(Br)cc2c1NC(=O)CN1CCCCC1CCO (centres undefined) | 1 | 3 | 8 | -4 | -41*
